Compounds with a hit are over-represented: about 19% of the library has one in this group of screens.
HT1080 IDH1KD tx = toxicity to HT-1080 IDH1 knockdown cells (counter line). HT-1080 IDH1 knockdown viability, ATP luminescence, 48 h. Potency, µM (doses to about 46.1 µM), actives largely listed as cytotoxic. 360,000 tested, 2% active
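HT-1080-IDH1KD cells (IDH1 knocked down), 750/well in RPMI with 5% FBS, treated with compound 48 h at 37 degrees C. Viability by CellTiter-Glo luminescence, normalised to DMSO and no-cell wells; concentration-response curves classed.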
KB-3-1 tox = kills parental KB-3-1 adenocarcinoma cells | Potency, µM (top dose mostly 46.1 µM), most hits filed as cytotoxic | AID 1347075 | 400,000 tested, 1.4% active | KB-3-1 viability, CellTiter-Glo ATP luminescence, 72 h; note: nearly all actives have a fitted effect of over 60% in size
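Multi-concentration cytotoxicity screen in KB-3-1 cells grown in DMEM lacking phenol red with 10% FBS. After 72 h at 37 °C with compound, ATP-dependent luminescence was recorded.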
KB-V1 MDR tox = kills drug-selected multidrug resistant KB-V1 cells; KB-V1 MDR cells viability, CellTiter-Glo, 72 h; 400,000 tested, 3.4% active; AID 1347076; Potency, µM (titrated, usually from 46.1 µM), usual class: cytotoxic; note: nearly all actives have a fitted effect of over 60% in size
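qHTS viability screen in drug-selected KB-V1 MDR cells: 72 h compound treatment at 37 degrees C, ATP luminescence end point.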
TDP1 cell CPT = DT40-hTDP1 cell growth loss with CPT; 420,000 tested, 12% active; chicken DT40 Tdp1-/-;hTDP1 cells + 20 nM CPT, ATP luminescence, 48 h; Potency, µM (doses to about 46.2 µM), actives largely listed as inhibitors; note: nearly all actives have a fitted effect of over 55% in size
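Chicken DT40 Tdp1-/- cells stably complemented with human TDP1 were seeded at 400 cells/well in medium containing 20 nM camptothecin, exposed to pin-transferred compounds, and grown at 37 °C for at least 48 hr. Viability was read as ATP luminescence.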
TDP1 cell noCPT = qHTS for Inhibitors of human tyrosyl-DNA phosphodiesterase 1 (TDP1): qHTS in cells in absence of CPT. Potency, µM (doses to about 46.2 µM), usual class: inhibitors. AID 686978, 2013. DT40 Tdp1-/- hTDP1 cells, no CPT, ATP luminescence, 48 h. 420,000 tested, 15% active; note: nearly all actives have a fitted effect of over 55% in size
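Readout: luminescence from CellTiter-Glo after 30 min in the dark at RT. Cells: DT40 Tdp1-/- with stable hTDP1, 400/well. Exposure: compounds alone, ≥48 hr, 37 °C.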
HT1080-NT tox = kills 2HG-producing HT-1080-NT fibrosarcoma cells; HT-1080-NT fibrosarcoma viability, CellTiter-Glo ATP luminescence, 48 h; Potency, µM (series often up to 46.1 µM), actives largely listed as cytotoxic; 360,000 tested, 1.6% active;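 note: NT is the 2HG producing partner of a matched IDH1 knockdown line; nearly all actives have a fitted effect of over 55% in size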
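Luminescent CellTiter-Glo readout after 48 hours of compound exposure at 37 degrees C defined viability of HT-1080-NT cells. Activity was normalized to DMSO wells and cell-free media wells; concentration-response curves were fitted and assigned curve classes.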
Numbers stand for hits; 0 = inactive; ? = inconclusive; - = not tested or not shown; [ ] = remark or other dose. Calls come from the whole dose curve; as a rule, active = well fitted curve in the direction sought with a large enough effect; inconclusive = small, poorly fitted or top-dose-only effect, or another doubt; inactive = no such curve, though single readings can be large; an effect the other way counts as inactive or inconclusive.

SMILES	HT1080 IDH1KD tx	KB-3-1 tox	KB-V1 MDR tox	TDP1 cell CPT	TDP1 cell noCPT	HT1080-NT tox
COc1cc2c(cc1OC)C(c1ccc(OC)c(OC)c1OC)CC(=O)N2 (centres undefined)	0	0	0	0	0	0
CC(C)(C)NC(=O)CC(CC(=O)O)c1ccccc1 (centres undefined)	0	0	0	0	0	0
O=C(Nc1ccc2nn(-c3ccccc3)nc2c1)c1ccc2c(c1)OCO2	?	0	0	16µM	21µM	0
CSC1SCC2C(=O)N(C)C(C(C)C)C(=O)OCC(NC(=O)c3cnc4ccccc4n3)C(=O)NC(C)C(=O)N(C)C1C(=O)N(C)C(C(C)C)C(=O)OCC(NC(=O)c1cnc3ccccc3n1)C(=O)NC(C)C(=O)N2C (centres undefined)	0.0012µM	0	1.6µM	0	0	0
O=C(NCCCN1CCOCC1)c1ccc(N2CCOCC2)c([N+](=O)[O-])c1	0	-	-	0	0	0
Cc1ccccc1OCCn1c(CCNC(=O)C(C)C)nc2ccccc21	0	0	0	0	?	0
COc1ccc(N2CCN(C(=O)CCCCCn3c(=O)[nH]c4ccsc4c3=O)CC2)cc1	0	0	?	?	16µM	0
COc1ccc(NC2=NC(=S)N(c3ccccc3C)C23CCCCC3)cc1	0	0	0	23.1µM	25.9µM	0
COC(=O)c1ccc2nc(-c3ccc(OC)c(OC)c3)c(Cc3ccc(C)cc3)n2c1	?	0	0	?	21µM	?
CC1CCN(c2ccc(-c3cccc(NC(=O)c4ccco4)c3)nn2)CC1	?	0	0	?	?	?
CCC(C)c1ccc(NC(=S)NCc2cccnc2)cc1 (centres undefined)	0	?	18µM	?	7.3µM	0
CN(C)c1ccc(N=Cc2nc(-c3ccccc3)oc2OC(=O)c2cccc(Br)c2)cc1	0	0	0	?	16µM	0
COc1ccc(S(=O)(=O)N(C)c2ccc(C(=O)N3CCN(C)CC3)cc2)cc1	0	0	0	0	0	0
Cc1ccc(S(=O)(=O)N(C(=O)c2ccncc2)c2ccc(OC(=O)c3ccncc3)c3ccccc23)cc1	?	0	0	2.6µM	5.2µM	?
CN1Cc2c(N3CCOCC3)nc3sc(C(=O)c4ccc(Br)cc4)c(N)c3c2CC1(C)C	13µM	?	?	4.1µM	5.2µM	23µM
COc1cc(NC(=O)c2ccc(COc3ccccc3Br)o2)cc(OC)c1OC	0	0	7.31µM	?	23.1µM	0
C/C(=N\OC(=O)c1c(-c2ccccc2Cl)noc1C)c1ccncc1	0	0	0	0	0	0
Fc1ccccc1CSc1ncnc2sc3c(c12)CCCC3	0	0	0	0	?	0
COc1ccc(N=C2C(=S)N(c3ccc(OC)cc3)C(=NS(=O)(=O)c3ccccc3)N2c2ccccc2)cc1	0	0	?	1.5µM	1.5µM	0
O=S(=O)(N/N=C\c1c(F)cccc1Cl)c1ccc(Cl)cc1	0[9.24 µM]	0	0	13µM	?	0
Cc1cccc(C)c1NC(=S)N/N=C/c1c(Cl)cccc1Cl	0	0	0	?	20.6µM	0
Cc1cccn2c(=O)c(C(=O)NC3CC(C)CC(C)(C)C3)c(O)nc12 (centres undefined)	0	?	23µM	7.3µM	7.3µM	0
O=C(COc1ccccc1)Nc1cccc(-c2ccc(N3CCOCC3)nn2)c1	0	0	?	?	9.2µM	0
COc1ccc(CNC(=O)C[C@H]2C(=O)N(C3CCCCC3)C[C@@H]2Cc2ccccc2)cc1	0	?	?	?	0	0
Cc1ccc2c(c1)ncc[n+]2CC(=O)c1ccc(F)cc1	-	0	0	10µM	10µM	-
SMILES	HT1080 IDH1KD tx	KB-3-1 tox	KB-V1 MDR tox	TDP1 cell CPT	TDP1 cell noCPT	HT1080-NT tox
COc1ccc(C2C=C(c3ccc(Cl)cc3)Nc3nc(NC(=O)CCC(=O)O)nn32)cc1 (centres undefined)	-	0	0	0	0	-
Fc1cccc(Nc2c3c(nc4ccccc24)CCC3)c1	0	?	?	?	26µM	0
CCOc1cc(CNC(=O)NC2COc3ccc(OC)cc3C2)cc(OCC)c1OCC (centres undefined)	-	0	0	?	?	-
COc1cccc(CNC(=O)Nc2cc(C(=O)NCc3cccc(F)c3)ccc2N2CCCC2)c1	-	?	0	?	?	-
CCCCN(C)c1c(C)nc2ccc(C(=O)NCCCn3ccnc3)cn12	0	0	0	0	0	0
Fc1ccc(CSc2ncnc3c2ncn3C2CCCCO2)cc1 (centres undefined)	0	0	21µM	?	?	0
CC(C)/C=C/CN1CCCC(N2CCN(c3cccc(Cl)c3)CC2)C1 (centres undefined)	0	0	0	?	?	0
C=Cc1ccc(Cn2c(C(=O)O)c(CNCc3ccccc3)c3ccc(C)cc32)cc1	-	?	0	7.3µM	4.6µM	-
CCN(Cc1ccncc1)C(=O)c1cc(COc2ccc(C)c(C)c2)on1	0	0	0	0	?	0
COc1ccc(S(=O)(=O)N2CCN(c3ccc4nnc(-c5ccccc5)n4n3)CC2)cc1	0	?	?	12µM	?	0
CCN1C(=O)[C@H]2[C@@H](c3ccc(C(F)(F)F)cc3)N[C@]3(CCCN(Cc4ccc(C(F)(F)F)cc4)C3=O)[C@H]2C1=O	0	0	0	11.6µM	11.6µM	0
CC(O)(c1cccc(F)c1)c1nc(-c2cncnc2)cs1 (centres undefined)	0	0	0	?	0	0
NS(=O)(=O)c1ccc(NC(=O)COC(=O)CN2C(=O)C3CC=CCC3C2=O)cc1 (centres undefined)	0	0	0	0	0	0
CNCc1ccccc1OCC(=O)Nc1ccccc1OC	?	0	?	?	0	0
C=C1C(=O)N(C)CCC1C(CC)C(=O)OC (centres undefined)	0	0	0	0	0	0
Cc1ccccc1N1C(=O)C2C3C=CC(C2C1=O)N(C)C3=O (centres undefined)	0	0	0	0	0	0
CS(=O)(=O)N(CCc1ccccc1)CC(=O)N1CCCCCC1	0	0	0	0	0	0
COc1ccc(C/C(C)=N/NC(=S)Nc2ccc(C(C)C)cc2)cc1	0	0	0	?	?	0
CCOc1cc(CNCCc2ccc(S(N)(=O)=O)cc2)ccc1OCc1ccccc1	?	?	?	12µM	12µM	?
C=CCOc1ccc(C[C@H](N)C(=O)NC[C@H]2O[C@@H](n3cnc4c(N)ncnc43)[C@H](O)[C@@H]2O)cc1	0	0	0	0	0	0
O=c1c(O)c(-c2ccc(O)c(O)c2)oc2cc(O)ccc12	0	0	0	23µM	6.7µM	0

Assay outcomes deposited in PubChem BioAssay by National Center for Advancing Translational Sciences (NCATS).
